Measured values reported in ChEMBL document CHEMBL3433997, “St. Jude Leishmania screening dataset” (2016).

Target: Solute carrier family 2, facilitated glucose transporter member 1 (Homo sapiens) (UniProt P11166)
Assay: ST_JUDE_LEISH: Cytotoxicity at 2uM final concentration against transgenic Leishmania Mexicana promastigotes LmGLUT1 that are glucose transport deficient and complemented with the human glucose transporter GLUT1. Activity is measured by DNA content using SYBR green in vitro
Format: functional

Sequence of Solute carrier family 2, facilitated glucose transporter member 1 (Homo sapiens) (P11166 whole entry): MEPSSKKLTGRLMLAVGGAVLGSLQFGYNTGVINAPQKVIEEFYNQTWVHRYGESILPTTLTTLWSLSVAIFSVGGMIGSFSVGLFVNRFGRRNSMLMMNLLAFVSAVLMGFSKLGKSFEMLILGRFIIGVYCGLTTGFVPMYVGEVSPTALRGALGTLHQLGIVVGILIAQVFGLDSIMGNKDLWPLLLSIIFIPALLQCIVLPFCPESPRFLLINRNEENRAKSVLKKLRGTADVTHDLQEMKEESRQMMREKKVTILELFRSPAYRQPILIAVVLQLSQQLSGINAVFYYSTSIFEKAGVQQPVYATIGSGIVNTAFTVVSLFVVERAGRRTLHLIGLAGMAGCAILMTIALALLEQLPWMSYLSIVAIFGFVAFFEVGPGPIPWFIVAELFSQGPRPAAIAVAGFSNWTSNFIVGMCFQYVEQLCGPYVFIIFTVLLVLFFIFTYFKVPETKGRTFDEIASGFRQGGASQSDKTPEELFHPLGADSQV

**Q.** Which inhibition does the source give for `O=C(Nc1cccc(CN2CCN(C(=O)c3cccc(F)c3)CC2)c1)c1ccco1` here?
**A.** 2.27%

**Q.** For `Cc1cc(NCCC(=O)Nc2ccccc2)nc(NCCc2cccs2)n1`, which inhibition is on record?
**A.** 4.03%

**Q.** `Cc1ccccc1C1CCN(c2ccc(NC(=O)c3ccc(Cl)nc3)cc2)CC1` was tested. Which inhibition did it give?
**A.** 3.34%

**Q.** `O=C1CSc2ccc(CNC3CCN(CCc4c(Cl)cnc5ccc(F)cc45)CC3)nc2N1` was tested. Which inhibition did it give?
**A.** 0.93%

**Q.** For `Cc1cc(C2CCN(CCCCNC(=O)c3ccc(NC(=O)c4ccc(Cl)cc4)cc3)CC2)c(C)cc1OCc1cccnc1`, which inhibition is on record?
**A.** 0.04%

**Q.** How did the inhibition turn out when `CCCCCCN1CCN(Cc2cccc(NC(=O)c3ccc(Cl)c(Cl)c3)c2)CC1` was run?
**A.** 5.8%

**Q.** For `COc1ccccc1-n1c(SCC(=O)c2ccc3c(c2)CC(=O)N3C)nnc1-c1cccs1`, which inhibition is on record?
**A.** 24%

**Q.** For `COc1cc(NC(=O)/C=C/c2cccc3cc[nH]c23)ccc1OCCN(C(C)C)C(C)C`, which inhibition is on record?
**A.** 2.46%

**Q.** How did the inhibition turn out when `CCOc1ccc(Nc2cc(C)nc(Nc3ccc(OCC)cc3)n2)cc1` was run?
**A.** 0.78%

**Q.** For `Clc1ccc(CNCCCCCCCNCc2ccc(Cl)c(Cl)c2)cc1Cl`, which inhibition is on record?
**A.** -1.86%

**Q.** `O=C(/C=C/c1ccc(Cl)c(Cl)c1)NCCCCCN1CCC(CCNC(=O)/C=C/c2ccccc2F)CC1` was tested. Which inhibition did it give?
**A.** 2.07%

**Q.** For `Cc1ccc(NC(=O)c2ccc(CN3CCCN(CC4CCCCC4)CC3)cc2)cc1`, which inhibition is on record?
**A.** 7.01%

**Q.** `CC(=O)N1CCC(C(=O)Nc2ccc(-c3cccc(-c4nc5cc(C(F)(F)F)ccc5[nH]4)c3)cc2)CC1` was tested. Which inhibition did it give?
**A.** 0.57%

**Q.** `CC(NC(=O)c1cc(-c2ccccc2)nc2c1cnn2C(C)C)C1CC1` (stereo not given) was tested. Which inhibition did it give?
**A.** 1.45%

**Q.** Which inhibition does the source give for `O=C(/C=C/c1ccc(Cl)c(Cl)c1)NCCCCCN1CCC(C(=O)Nc2ccc(F)c(Cl)c2)CC1` here?
**A.** 4.66%
